Assay outcomes as filed in PubChem BioAssay.
MCF10A rereplic: A quantitative high throughput screen for small molecules that induce DNA re-replication in MCF 10a normal breast cells. hit rate 2.9% among 350,000. MCF 10A DNA re-replication, Hoechst nuclear intensity, 48 h. Potency, µM (highest dose often 46.1 µM), inactives show at the highest dose activity, positive = re-replication, actives largely listed as activators; further: % of control where 0% means no effect; nearly all actives have a fitted effect of over 50% in size
HT1080 IDH1KD tx: qHTS for induction of synthetic lethality in tumor cells producing 2HG: qHTS for the HT-1080-IDH1KD cell line. HT-1080 IDH1 knockdown viability, ATP luminescence, 48 h. Potency, µM (highest dose often 46.1 µM), inactives show at the highest dose activity, negative = toxicity, most hits filed as cytotoxic. hit rate 2% among 360,000. AID 686971, 2013;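 further: 0% = DMSO wells and -100% = cell-free medium wells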
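After a 2 h attachment period, IDH1KD HT-1080 cells took pin-transferred compound for 48 h at 37 °C; ATP-based luminescence after 10 min room-temperature reagent incubation reported viability.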
SW480 rerep: A quantitative high throughput screen for small molecules that induce DNA re-replication in SW480 colon adenocarcinoma cells; hit rate 1.8% among 340,000; SW480 DNA re-replication, Hoechst DNA content imaging, 48 h; Potency, µM (highest dose often 46.1 µM), for inactives: at the top dose re-replication activation, hits mostly activators; AID 624297, 2012; further: % of control where 0% means no effect; nearly all actives have a fitted effect of over 55% in size
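Image-based DNA-content assay: after two days of treatment, nuclei were labelled with the DNA dye Hoechst and imaged, and hits were compounds raising the count of nuclei showing high fluorescence intensity.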
KB-3-1 cytotox: qHTS assay for MDR1-selective chemotherapeutics: Primary screen using the parental adenocarcinoma cell KB-3-1; KB-3-1 viability, CellTiter-Glo ATP luminescence, 72 h; hit rate 1.4% among 400,000; Potency, µM (top dose mostly 46.1 µM), hits mostly cytotoxic; further: on the % scale 0 is the no-effect control and ±100 the full control effect; nearly all actives have a fitted effect of over 60% in size
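Cytotoxicity in the drug-sensitive parental line KB-3-1 was scored as loss of CellTiter-Glo luminescence following 72 h incubation with compound. Values come from curve fitting of normalized concentration-response data.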
HT1080-NT tox: qHTS for induction of synthetic lethality in tumor cells producing 2HG: qHTS for the HT-1080-NT fibrosarcoma cell line. HT-1080-NT fibrosarcoma viability, CellTiter-Glo ATP luminescence, 48 h. Potency, µM (doses to about 46.1 µM), for the others: at the top dose activity, negative = less viability, most hits filed as cytotoxic. hit rate 1.6% among 360,000. AID 686970, 2013;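 further: NT is the 2HG producing partner of a matched IDH1 knockdown line; 0% = DMSO-treated cells and -100% = media-only wells without cells; nearly all actives have a fitted effect of over 55% in size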
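A 48-hour cytotoxicity screen used HT-1080-NT cells plated 2 hours before compound delivery. ATP-based CellTiter-Glo luminescence measured viability, normalized to DMSO and no-cell controls.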
KB-V1 MDR tox: qHTS assay for MDR1-selective chemotherapeutics: Primary screen using the drug-selected MDR subline cells KB-V1; Potency, µM (series often up to 46.1 µM), actives largely listed as cytotoxic; KB-V1 MDR cells viability, CellTiter-Glo, 72 h; AID 1347076, 2019; hit rate 3.4% among 400,000; further: on the % scale 0 is the no-effect control and ±100 the full control effect; nearly all actives have a fitted effect of over 60% in size
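Potencies derive from concentration-effect curves fitted to normalized luminescence (CellTiter-Glo) of KB-V1 cells treated for 72 h at 37 degrees C in phenol-red-free DMEM containing 10% FBS.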
* = called active by the depositor; i = inactive; u = inconclusive; x = no result given; ! = not confirmed by another sample; [ ] = another dose, or the depositor's remark. A selection: hits, their analogues and other compounds. The true share with any hit is near 7.9%. The call rests on the fitted dose curve; in most records, active means well fitted curve in the direction sought with a large enough effect; inconclusive means small, poorly fitted or top-dose-only effect, or another doubt; inactive means no such curve, though single readings can be large; an effect the other way counts as inactive or inconclusive. Potency means the concentration at half of the fitted maximal effect.

SMILES	MCF10A rereplic	HT1080 IDH1KD tx	SW480 rerep	KB-3-1 cytotox	HT1080-NT tox	KB-V1 MDR tox
CCOC(=O)Cc1csc(NC(=O)c2ccc(S(=O)(=O)N3CCCCC3)cc2)n1	5%	-7%	-5%	i	-18%	15µM*
Cc1ccc(NC(=O)CCn2nc(-c3ccccc3)c3ccccc3c2=O)c(C)c1	x	x	x	i	x	u
Cn1c(=O)c2c(nc(Sc3ncccn3)n2Cc2ccc(Cl)cc2)n(C)c1=O	7%	-12%	-1%	i	-3%	i
Cc1cn(C)c(CC(=O)Nc2ccc(F)cc2Cl)c1C(=O)O	x	x	x	i	x	i
Cc1cc(NCC(=O)Nc2ccc(C)c(S(=O)(=O)N3CCOCC3)c2)ccc1Br	x	-4%	x	i	-24%	u
CC(NC(=O)c1ccnc(C(C)(C)C)c1)c1ccccc1 (stereo not given)	6%	4%	10%	u	2%	18µM*
COc1ccccc1OCc1ccc(C(=O)NC(C)(C)C)o1	-18%	-9%	-5%	i	-1%	i
Cc1ccc(NC(=S)Nc2nc(CC(=O)Nc3ccccc3)cs2)cc1	u	7.9µM*	u	i	7.1µM*	i
O=C(CCC1N=C2c3ccccc3N=C(SCc3cccc(F)c3)N2C1=O)NCCc1ccccc1 (stereo not given)	x	x	x	i	x	i
Cc1cccc(C(=O)Nc2ccc(S(=O)(=O)N3CCC(c4nc5ccccc5s4)CC3)cc2)c1	x	x	x	i	x	i
C[C@H](O)CN(C)C	0%	x	-11%	x	x	x
Cc1ccc(S(=O)(=O)/N=C2\C=C(Nc3cccc(C(=O)O)c3)C(=O)c3ccccc32)c(C)c1	6.5µM*	6.5µM*	u	u	10µM*	i
COc1ccc(NC2=Nc3ccccc3N3C2=Nc2c(c(C)nn2-c2ccc(C)cc2)C3c2cccnc2)cc1 (stereo not given)	4.6µM*	6%	2.9µM*	i	9%	u
CCOC(=O)c1c(C(=O)OCC)c(C)n(CCc2ccc(OC)c(OC)c2)c1C	4%	5%	9.2µM*	i	8%	i
C[C@H](CO)N1C[C@H](C)[C@H](CN(C)C(=O)Nc2ccc(F)cc2)OCc2ccccc2-c2c(n(C)c3ccccc23)C1=O	x	-19%	x	i	-18%	i
Cc1ccc(OC(C)C(=O)N2CCN(CCc3ccncc3)CC2)cc1C (stereo not given)	x	x	x	i	x	i
Oc1ccccc1C1=Nc2ccccc2N=C(c2cccs2)C1	u	u	23%	i	-22%	23µM*
COc1ccccc1-n1cnc2cc(NCc3cccs3)ccc21	1.5µM*	2.1µM*	2.1µM*	1.2µM*	3.7µM*	u
COc1ccc(OC)c(S(=O)(=O)Nc2ccc(O)c3ccccc23)c1	u	u	u	i	23µM*	u
COc1cc(/C=N/n2cnc3scc(-c4cccs4)c3c2=O)cc(OC)c1OC	12%	u	u	4.6µM*	u	u
CN(C)c1ccc(NC(=O)c2ccc3c(c2)nnn3C)cc1	u	23%	16µM*	i	14%	i
CCCCOC(=O)CSC1=C(C#N)C(c2cccnc2)C(C(=O)OCC)=C(c2ccccc2)N1 (stereo not given)	18µM*	-5%	23µM*	i	-3%	i
O=C(Nc1nc(-c2ccccc2)cs1)C1CCCN(S(=O)(=O)c2cccc([N+](=O)[O-])c2)C1 (stereo not given)	8%	-1%	-1%	i	-15%	i
O=C1CC(N(CCc2ccccc2)C(=S)Nc2ccccc2)C(=O)N1c1ccc(F)cc1 (stereo not given)	18µM*	u	22%	u	u	i
C[C@H]1CN([C@@H](C)CO)C(=O)CCCn2nncc2CO[C@@H]1CN(C)S(=O)(=O)c1ccc(Oc2ccccc2)nc1	x	4%	x	i	4%	i
